Reference: PubChem BioAssay AID463173 (ICCB-Longwood Screening Facility, Harvard Medical School, 2010)
The campaign covered roughly 52,000 compounds. About 4,300 (8.3%) were called active. Many of the other results were omitted from the sample, so actives are more common in it than they were. Unmarked numbers belong to inactive results. Rule as the data show it: active = survival mostly below about 52% (no sharp cut-off); inactive = mostly above about 56%.

Tested on: DeltatarO mutant
Assay: S. aureus survival, RN4220 and DeltatarO strains – OD600, teichoic acid synthesis inhibitors, primary screen (AID 463173)
Settings: S. aureus RN4220 wild type/DeltatarO growth, OD600, 18 h, hits give low values, screened at 18.75 µg/mL (by protocol)

SMILES | survival
COc1ccc(Cn2c(=O)[nH]c3cc(C(=O)N4CCN(c5cc(C)ccc5C)CC4)ccc3c2=O)cc1 | 73%
CCCOc1ccc(C2c3c(-c4ccccc4O)n[nH]c3C(=O)N2Cc2cccnc2)cc1 (stereo not drawn) | 3% (active)
O=C(c1cnc(N2CCOCC2)c2ccccc12)N1CCN(c2ccccc2F)CC1 | 71%
CC(Sc1nc(NC(C)(C)C)nc(N(C)C)n1)C(=O)Nc1ccccc1 (stereo not drawn) | 68%
Cc1ccc(S(=O)(=O)c2nnn3c2nc(NC2CCCCC2)c2sccc23)cc1C | 35% (active)
Cc1ccccc1Cn1cnc2ccccc21 | 77%
Cc1cccc(N2CCN(c3ncnc4c3nc3n4CCCCC3)CC2)c1C | 95%
Cc1ccc(Cl)cc1NC(=O)c1ccc(NC(=O)N2CCSc3ncccc32)cc1 | 79%
COc1ccc(Cn2c(SCc3ccc(C(=O)NCc4ccc(C)cc4)cc3)nc3cccnc32)cc1 | 58%
CCOCCCNC(=O)C(Cc1ccccc1)NS(=O)(=O)c1ccc2c(c1)c(=O)n(C)c(=O)n2C (stereo not drawn) | 88%
CCc1ccc(NCc2cc3ccc(OC)cc3n(CC(=O)Nc3ccccc3OC)c2=O)cc1 | 79%
COc1ccc(NC(=O)CC2SC(=Nc3ccccc3)N(CCO)C2=O)cc1 (stereo not drawn) | 95%
CC(C)Nc1ccc(-c2nc(-c3ccncc3)no2)cc1[N+](=O)[O-] | 79%
Cc1nn2c(C)c(C(=O)N3CCN(c4ccc(Cl)cc4)CC3)cnc2c1-c1ccc(F)cc1 | 88%
COc1ccc(CNS(=O)(=O)c2ccc(C(=O)N(C)C)s2)cc1 | 66%
CCNC(=O)c1cc2n(n1)CCCN(Cc1ccc(C)cc1)C2=O | 49%
Cc1ccc(NS(=O)(=O)c2c(C)nc3sc(C)cn3c2=O)c(C)c1 | 83%
Cc1ccc2c(c1)N(C(=O)N1CCC(C(=O)NC3CCCCCC3)CC1)CCO2 | 82%
COc1cccc(Nc2nc(-c3ccccc3)c3cc(C)ccc3n2)c1 | 12% (active)
C=Cc1ccc(Cn2c(C(=O)O)c(CNCc3ccc(F)cc3)c3ccc(C)cc32)cc1 | 86%
CCN(c1ccccc1)S(=O)(=O)c1nnc(NC(=O)c2ccccc2)s1 | 38% (active)
COc1cccc(NC(=O)Cn2c(=O)n(-c3cccc(OC)c3)c(=O)c3sc4ccccc4c32)c1 | 65%
COc1ccc(-c2noc(-c3ccc(C)cc3Cl)n2)cc1OC | 136%
COC(=O)C1=C(C)NC(=O)C1(NC(=O)c1cc(OC)c(OC)c(OC)c1)C(F)(F)F (stereo not drawn) | 54%

SMILES | survival
COc1ccc(N(CC(=O)Nc2ccc(Cl)cc2C)S(=O)(=O)c2ccccc2)c(OC)c1 | 113%
Cc1ccc(NC(=O)C(=O)NCc2ccco2)cc1 | 58%
CNS(=O)(=O)c1cn(CC(=O)Nc2ccc(F)cc2F)cc1S(=O)(=O)NC | 0% (active)
CSc1ccc(CCNC(=O)C(C)n2nc(C)c3c(C)n(-c4ccccc4)nc3c2=O)cc1 (stereo not drawn) | 46% (active)
Cc1noc2ncnc(N3CCCC(C(=O)NCCC(C)C)C3)c12 (stereo not drawn) | 88%
Cc1cc2c(n1-c1ccc(C(=O)NCc3cccc(Br)c3)cc1)CCC(C)C2 (stereo not drawn) | 125%
Cc1ccc(C)c(NC(=O)c2ccc3c(c2)CCN3S(C)(=O)=O)c1 | 105%
Cc1ccc(C)c(CSC2=NC(C)(C)Nc3ccccc32)c1 | 80%
COc1ccc(S(=O)(=O)N2CCN(C)CC2)c(Cl)c1Cl | 75%
CCOc1ccc(OCC)c(NS(=O)(=O)c2ccc3c(c2)CCCN3C(C)=O)c1 | 73%
CCOC(=O)c1cc(NC(=O)c2ccc(C)cc2)c(=O)n2c1oc1ccccc12 | 52%
CCC1CCCCN1CCCNC(=O)CN1C(=O)c2cccnc2Oc2ccc(C)cc21 (stereo not drawn) | 78%
CC(=O)c1ccc(NS(=O)(=O)c2ccc(-c3cc(C)no3)s2)cc1 | 122%
CCC(C)c1ccc(OCC(=O)Nc2cccc(-c3nc4ncccc4o3)c2)cc1 (stereo not drawn) | 19% (active)
CCn1c(=O)c2cc(C(=O)N3CCN(c4cccc(OC)c4)CC3)sc2c2ccccc21 | 53% (active)
CCc1ccc2oc(-c3ccc(NC(=O)c4ccc(OC)c(Br)c4)cc3)nc2c1 | 60%
O=C1CN(C(=O)Nc2ccccc2Cl)C(c2ccccc2)c2c(sc3c2CCCC3)N1 (stereo not drawn) | 73%
O=c1oc2ccccc2c(O)c1CN1CCCCC1 | 25% (active)
Cc1ccc(NC(=O)Cn2ncn3c(cc4ccccc43)c2=O)c(C)c1 | 45% (active)
CC1CN(C(=O)N2CCC(C(=O)NCc3ccccc3F)CC2)c2cc(Cl)ccc2O1 (stereo not drawn) | 60%
COc1ccccc1C(=O)Nc1ccc(C(=O)OCc2cc(=O)n3ccsc3n2)cc1 | 96%
Fc1cccc(CSc2nc(NCCc3ccccc3)c3ccccc3n2)c1 | 20% (active)
O=C(NC(=O)c1ccccc1)Nc1ccc(-n2nc(C(F)(F)F)cc2C(F)(F)F)cc1 | 173%
CCOC(=O)c1ccccc1NC(=O)N(C)CCc1c(C)nn(CC)c1C | 78%

SMILES | survival
COc1ccc(-c2onc(C)c2C)cc1S(=O)(=O)NCC1CCN(Cc2cc(C)ccc2C)CC1 | 100%
Cc1ccc(C(=O)Nc2ccc(C(=O)O)cc2)cc1S(=O)(=O)Nc1ccccc1 | 74%
O=C(O)c1ccc(/C=N/n2cnnc2)cc1 | 111%
CC1CCN(S(=O)(=O)c2ccc3c(c2)N(CC(=O)NCCCN2CCCC(C)C2)C(=O)CS3)CC1 (stereo not drawn) | 75%
CCn1c(=O)c(=O)n(CC)c2cc(N3CCCCC3)c(NC(=O)c3cccc(OC)c3)cc21 | 85%
CCOc1ccccc1N1CC(c2nc3ccccc3n2CCOc2ccc(C(C)(C)C)cc2)CC1=O (stereo not drawn) | 62%
COc1cccc(C(C(=O)NC2CCCCC2)N(C(=O)c2ccccn2)c2cccnc2)c1 (stereo not drawn) | 81%
Cc1cc(C)c2c(CC(=O)Nc3ccccc3C(F)(F)F)coc2c1 | 72%
O=C(/C=C/c1ccccc1)Nc1ccc2c(c1)OCCO2 | 76%
Cc1ccc2oc(=O)n(CCNC(=O)Nc3ccc(C)c(F)c3)c2c1 | 108%
Cc1cccc(Cn2c(SCc3ccc(C(=O)NC4CCCCC4)cc3)nc3ccncc32)c1 | 75%
Cc1cc(N2CCC(C(O)(c3ccccc3)c3ccccc3)CC2)nc(C)n1 | 108%
N/C(=N\c1nc2ccccc2o1)NC(=O)/C=C/c1ccco1 | 85%
COc1ccc(CNC(=O)CCc2c(C)nc3cc(-c4ccc(OC)cc4OC)nn3c2C)cc1 | 121%
COc1ccc(C2C(=O)N(C3CCC(C)CC3)CC(=O)N2C2CCCCC2)cc1OC (stereo not drawn) | 76%
CCCN(CCC)c1nc(-c2ccccc2F)nc2ccccc12 | 4% (active)
N#Cc1c(NC(=O)C2CC(=O)NN2Cc2ccccc2)sc2c1CCCC2 (stereo not drawn) | 82%
CCC(=O)N1c2ccccc2C(C)(c2ccccc2)CC1(C)C (stereo not drawn) | -8% (active)
CN1CCN(C(=O)c2ccc3c(c2)N(Cc2c(F)cccc2Cl)C(=O)c2ccccc2S3)CC1 | 85%
COc1ccc(-n2c(SCC(=O)Nc3cc(C)cc(C)c3)nc3c(oc4ccccc43)c2=O)cc1 | 70%
Cc1ccc(N2C(=O)c3n[nH]c(C)c3C2c2ccc(Cl)cc2)cc1 (stereo not drawn) | 6% (active)
Cc1ccc(OCCSc2nc3ccccc3n2CCC(=O)O)cc1C | 47% (active)
CN(C)S(=O)(=O)N(CC(=O)NCCSCc1cccc(Cl)c1)c1ccccc1 | 57%
CCc1noc(-c2ccc(N(C)Cc3ccc(OC)cc3)c([N+](=O)[O-])c2)n1 | 75%

SMILES | survival
CCOC(=O)c1c(NC(=O)C(C)Sc2cn(CCNC(=O)c3ccc(OCC)cc3)c3ccccc23)sc2c1CCC2 (stereo not drawn) | 92%
CNC(=O)c1c(-c2ccccc2)oc2ccc(OC)cc12 | 90%
Cn1c(C(=O)N(Cc2ccccc2)C(C)(C)C)cc2sccc21 | 109%
Cc1ccc(CNC(=O)CN2C(=O)C3CCCCN3c3ccc(C(=O)N(C)C)cc32)cc1 (stereo not drawn) | 88%
NS(=O)(=O)c1ccc(NC(=O)c2csnn2)cc1 | 80%
C=CCc1cccc2cc(-c3nc4ccc(C(=O)O)cc4[nH]3)c(=O)oc12 | 92%
CC(CCc1ccccc1)NC(=O)CSc1n[nH]c(-c2ccccc2)n1 (stereo not drawn) | 94%
CN(C)C(=O)c1ccc(S(=O)(=O)NCc2ccc(Cl)cc2)s1 | 119%
CCOCCc1nn2c(=O)cc(COC(=O)C(CC)c3ccccc3)nc2s1 (stereo not drawn) | 55%
Cc1ccc(-n2ncc(C(=O)NCCCN3CCN(C)CC3)c2C2CCN(C(=O)OC(C)(C)C)CC2)c(C)c1 | 105%
Cc1ccc(-c2csc(NC3OC(=O)c4c#cccc43)n2)cc1 (stereo not drawn) | 94%
Cc1ccc(-c2cc(C(=O)Oc3ccccc3)c3cc(C)ccc3n2)cc1 | 76%
Cc1ccc2oc(-c3ccc(Cl)c(NC(=O)Cc4ccccc4)c3)nc2c1 | 95%
Nc1nn(-c2ccccc2)nc1C(=O)OCc1ccccc1Br | 11% (active)
COc1ccc(NC(=O)C2=CC(c3cccs3)=NS(=O)(=O)N2C)cc1 | 94%
COc1ccc(CNC(=O)c2cc3ccccn3n2)c(OC)c1 | 71%
Cc1nc2c(C(=O)NCc3ccccc3Cl)c[nH]n2c(=O)c1Cc1cccc(Cl)c1 | -16% (active)
COc1cc(NC(=O)c2noc3c2CC(C(C)(C)C)CC3)cc(OC)c1OC (stereo not drawn) | 40% (active)
COCCNC(=O)C(=O)NCC(c1ccc2c(c1)OCO2)N1CCOCC1 (stereo not drawn) | 0% (active)
N#Cc1ccc(-c2cccs2)nc1SCC(=O)Nc1cccc(C(F)(F)F)c1 | 48%
COc1cc(/C=C(\C#N)c2nc3ccc(C)cc3[nH]2)ccc1OC(C)C | 46% (active)
